Out of some 39,000 compounds screened, about 1,500 (3.8%) were called active. The entries come from a sample that favours actives as a whole.
Test system: HSkMC (human skeletal muscle cells)
Assay: cytotoxicity call (relative viability < 0.9)
Conditions: 10 µM

Compound | cytotoxicity call
COc1ccc([Si](C)(C)[C@H]2[C@H](CCO)O[C@@]3(C(=O)N(Cc4ccc(N(C=O)c5ccccc5)cc4)c4ccccc43)[C@@H]2C)cc1 | inactive
C[C@@H]1CN([C@H](C)CO)C(=O)Cc2cc(NS(=O)(=O)c3cccs3)ccc2O[C@H]1CN(C)S(=O)(=O)c1cn(C)cn1 | inactive
C[C@@H]1CCCCO[C@H](CN(C)Cc2ccc(Cl)c(Cl)c2)[C@H](C)CN([C@@H](C)CO)C(=O)c2cc(NS(C)(=O)=O)ccc2O1 | inactive
COc1ccc(NC(=O)N(C)C[C@@H]2Oc3ccc(NC(=O)CCCCCC(=O)Nc4ccccc4N)cc3CC(=O)N([C@H](C)CO)C[C@H]2C)cc1 | inactive
C=CC[C@@H](CC(=O)N[C@@H](CO)Cc1ccccc1)C(=O)NC[C@H](OC(=O)[C@@H](CC=C)Cc1ccc(F)cc1)c1ccccc1 | inactive
COc1ccc([C@@H]2CC=CC[C@H](C)Oc3ccccc3C(=O)N(C)[C@@H](Cc3ccccc3)C(=O)N2)c(OC)c1 | active
COc1ccc(CN(C)C[C@H]2OCCCC[C@H](C)Oc3ccc(NC(=O)c4ccccc4)cc3C(=O)N([C@H](C)CO)C[C@@H]2C)cc1 | inactive
C[C@H]1CN([C@@H](C)CO)C(=O)c2cccc(NC(=O)Nc3cccc4ccccc34)c2O[C@H]1CN(C)Cc1ccc(Oc2ccccc2)cc1 | inactive
C[C@H]1CN([C@@H](C)CO)C(=O)c2cccc(NC(=O)Nc3ccc(C(F)(F)F)cc3)c2O[C@H]1CN(C)C(=O)Nc1cccc2ccccc12 | inactive
C[C@@H]1CN([C@@H](C)CO)C(=O)c2cc(NC(=O)Cn3cnnn3)ccc2O[C@@H]1CN(C)S(=O)(=O)c1ccccc1 | inactive
C[C@H](CO)N1C[C@H](C)[C@H](CN(C)S(=O)(=O)c2ccccc2)Oc2ccc(NS(=O)(=O)c3ccccc3)cc2CC1=O | inactive
C[C@H](CO)N1C[C@H](C)[C@H](CN(C)Cc2ccc(C(=O)Nc3ccccc3N)cc2)Oc2ccc(NC(=O)Nc3ccc(F)cc3)cc2CC1=O | inactive
C[C@@H]1CN([C@H](C)CO)C(=O)c2cc(NC(=O)Nc3ccc(C(F)(F)F)cc3)ccc2O[C@@H](C)CCCCO[C@H]1CN(C)S(=O)(=O)c1cn(C)cn1 | inactive
C[C@@H]1CN([C@H](C)CO)C(=O)c2cc(NC(=O)Nc3ccccc3)ccc2O[C@@H](C)CCCCO[C@H]1CN(C)Cc1ccncc1 | inactive
COc1ccc2c3c([nH]c2c1)[C@H](CO)N(C[C@]13CCN(CC1)C(=O)c1ccncc1)C(=O)c1ccncc1 | inactive
CC(=O)OC1CC(C)(C)C(=C=C/C(C)=C/C=C/C(C)=C/C=C/C=C(C)/C=C/C=C(\C)C(=O)CC23OC2(C)CC(O)CC3(C)C)C(C)(O)C1 (centres undefined) | inactive
CNCC1CCOCC1 | inactive
C[C@H](CO)N1C[C@H](C)[C@@H](CN(C)C(=O)Nc2cccc3ccccc23)Oc2c(NC(=O)Nc3ccc(F)cc3)cccc2C1=O | inactive
COc1ccc(NC(=O)N2CCCCN3[C@H](CN(C)C(C)=O)[C@H](c4ccc(C#Cc5ccccc5)cc4)[C@@H]3C2)cc1 | active
COc1ccc(NC(=O)Nc2ccc3c(c2)C(=O)N([C@@H](C)CO)C[C@@H](C)[C@@H](CN(C)Cc2ccc(C(F)(F)F)cc2)OCCCC[C@@H](C)O3)cc1 | inactive

Compound | cytotoxicity call
C=CCC[C@@H](Cc1ccc(F)cc1)C(=O)O[C@@H](CNC(=O)[C@@H](CC=C)CC(=O)N(CCO)Cc1ccccc1)c1ccccc1 | active
COc1ccc(S(=O)(=O)Nc2ccc3c(c2)CC(=O)N([C@@H](C)CO)C[C@H](C)[C@H](CN(C)Cc2ccc(Oc4ccccc4)cc2)O3)cc1 | active
C[C@@H]1CN([C@H](C)CO)C(=O)c2cc(NC(=O)CCC(F)(F)F)ccc2O[C@@H](C)CCCCO[C@H]1CN(C)Cc1ccc(Cl)c(Cl)c1 | active
O=C(O)c1cc(F)c2nc(N3[C@@H]4CC[C@H]3C[C@@H](OCc3c(-c5ccccc5OC(F)(F)F)noc3C3CC3)C4)sc2c1 | inactive
Cc1noc(C)c1S(=O)(=O)N(C)C[C@@H]1Oc2ccc(NS(=O)(=O)c3ccc(Cl)cc3)cc2C(=O)N([C@H](C)CO)C[C@@H]1C | inactive
C[C@H]1CCCCO[C@H](CN(C)C(=O)Nc2ccc(C(F)(F)F)cc2)[C@@H](C)CN([C@@H](C)CO)C(=O)c2cc(NC(=O)Nc3ccc(C(F)(F)F)cc3)ccc2O1 | inactive
COc1ccc(NC(=O)N(C)C[C@H]2Oc3ccc(NC(=O)C4CC4)cc3C(=O)N([C@H](C)CO)C[C@H]2C)cc1 | inactive
C[C@@H]1CCCCO[C@@H](CN(C)Cc2ccc(Cl)c(Cl)c2)[C@H](C)CN([C@@H](C)CO)C(=O)c2cc(NS(=O)(=O)c3ccc(F)cc3)ccc2O1 | active
CC1(C)OC2CC3C4CCC5=CC(=O)C=CC5(C)C4C(O)CC3(C)C2(C(=O)CO)O1 (centres undefined) | inactive
O=C(C[C@@H]1CC[C@@H]2[C@H](COC[C@H](O)CN2S(=O)(=O)c2ccccc2)O1)NCc1ccncn1 | inactive
Cc1cc(CN)cc(C)c1NC(=O)c1ccc(-c2cc(Cl)ccc2Cl)o1 | active
C[C@@H]1CN([C@H](C)CO)C(=O)c2cc(NC(=O)Nc3ccc(C(F)(F)F)cc3)ccc2O[C@@H](C)CCCCO[C@H]1CN(C)Cc1ccc2c(c1)OCO2 | active
Cn1cnc(CCNC(=O)C[C@H]2CC[C@H]3[C@@H](COC[C@H](O)CN3C(=O)Nc3ccc(Cl)cc3)O2)c1 | inactive
C[C@@H]1CN([C@H](C)CO)C(=O)c2cc(NC(=O)Nc3ccc(F)cc3)ccc2O[C@@H](C)CCCCO[C@@H]1CN(C)C(=O)NC1CCCCC1 | inactive
C[C@@H]1CN([C@H](C)CO)C(=O)c2cccc(NC(=O)C3CCOCC3)c2O[C@@H]1CN(C)S(=O)(=O)c1cccs1 | inactive
Cc1ccc(S(=O)(=O)N(C)C[C@@H]2Oc3c(NC(=O)Nc4ccc(C(F)(F)F)cc4)cccc3C(=O)N([C@@H](C)CO)C[C@H]2C)cc1 | inactive
COc1cccc(S(=O)(=O)N(C)C[C@@H]2Oc3ncc(-c4cccc(F)c4)cc3C(=O)N([C@H](C)CO)C[C@@H]2C)c1 | inactive
O=C(C[C@H]1CC[C@@H]2[C@H](COC[C@H](O)CN2S(=O)(=O)c2ccc(Cl)cc2)O1)NCCN1CCCCC1 | inactive
COc1ccc(CC(N)C(=O)NC2C(CO)OC(n3cnc4c(N(C)C)ncnc43)C2O)cc1.Cl.Cl (centres undefined) | active
C[C@@H]1CCCCO[C@@H](CN(C)Cc2ccc3c(c2)OCO3)[C@@H](C)CN([C@H](C)CO)C(=O)c2cc(NS(=O)(=O)c3ccccc3)ccc2O1 | inactive

Compound | cytotoxicity call
COc1ccc(CN(C)C[C@@H]2OCCCC[C@@H](C)Oc3ccc(NC(=O)NC(C)C)cc3C(=O)N([C@H](C)CO)C[C@H]2C)cc1 | inactive
COc1ccc(NC(=O)Nc2ccc3c(c2)C(=O)N([C@@H](C)CO)C[C@H](C)[C@H](CN(C)Cc2ccc(C(F)(F)F)cc2)OCCCC[C@@H](C)O3)cc1 | inactive
Fc1ccccc1-c1nc2ccn(Cc3ccc(-c4ccc(C(F)(F)F)cc4C(F)(F)F)nn3)cc-2n1 | active
Clc1ccc(CSC(Cn2ccnc2)c2ccc(Cl)cc2Cl)cc1.O=[N+]([O-])O (centres undefined) | active
C[C@@H]1CN([C@H](C)CO)C(=O)c2cc(NC(=O)Nc3ccccc3)ccc2O[C@H]1CN(C)Cc1ccc(-c2ccccc2)cc1 | inactive
Cc1ccc(S(=O)(=O)Nc2ccc3c(c2)C(=O)N([C@@H](C)CO)C[C@H](C)[C@H](CN(C)C(=O)Nc2ccccc2)OCCCC[C@@H](C)O3)cc1 | inactive
O=C(CCCCCCC(=O)Nc1ccc([C@H]2O[C@@H](COc3ccccc3)C[C@H](c3ccccc3)O2)cc1)NO | inactive
COC(=O)C[C@@H]1CC[C@@H]2[C@H](COC[C@H](O)CN2S(=O)(=O)c2ccc(F)cc2)O1 | inactive
C[C@H](CO)N1C[C@H](C)[C@@H](CN(C)Cc2ccc(-c3ccccc3)cc2)Oc2ccc(NC(=O)Nc3cccc4ccccc34)cc2CC1=O | inactive
O=C(CCCCC(=O)N/N=C/[C@H](O)[C@@H](O)[C@@H](O)[C@H](O)C(=O)O)NO | inactive
C[C@@H]1CN([C@H](C)CO)C(=O)c2cc(NC(=O)Nc3cccc4ccccc34)ccc2O[C@@H](C)CCCCO[C@@H]1CN(C)Cc1ccccc1 | inactive
CCN1CCN(Cc2ccc(C(=O)Nc3ccc(C)c(Oc4ccc5c(c4)CC(=O)N5)c3)cc2C(F)(F)F)CC1 | active
CC1(C)OC2CC3C4CCC5=CC(=O)CCC5(C)C4(F)C(O)CC3(C)C2(C(=O)CCl)O1 (centres undefined) | inactive
CO[C@H]1CN(C)C(=O)c2ccc(NS(C)(=O)=O)cc2OC[C@@H](C)N(C(=O)C2CCCCC2)C[C@H]1C | inactive
COc1cccc(S(=O)(=O)N(C)C[C@@H]2Oc3ncc(C#CCN(C)C)cc3C(=O)N([C@@H](C)CO)C[C@@H]2C)c1 | inactive
Cn1c2c(c(=S)[nH]c1=O)CCC2 | inactive
Cc1noc(C)c1S(=O)(=O)Nc1ccc2c(c1)CC(=O)N([C@H](C)CO)C[C@@H](C)[C@H](CN(C)Cc1ccc(-c3ccccc3)cc1)O2 | inactive
C[C@@H]1CN([C@@H](C)CO)C(=O)Cc2cc(NC(=O)Cn3cnnn3)ccc2O[C@@H]1CN(C)Cc1ccncc1 | inactive
C[C@@H]1CN([C@@H](C)CO)C(=O)Cc2cc(NC(=O)Nc3ccc(C(F)(F)F)cc3)ccc2O[C@H]1CN(C)S(=O)(=O)c1ccc(Cl)cc1 | inactive
